Measured values reported in PMC4336329 (PLoS ONE, 2015).
About 14,000 (4.5%) of roughly 310,000 compounds showed an effect of 50% or more. The effect is printed as a negative number. The sample holds strong results, similar compounds and a random draw of the others, so the mix is not that of the screen.

biological target: human ether-à-go-go-related gene (hERG) potassium channel (human, UniProt Q12809); experiment: primary screen, population patch clamp on CHO cells stably expressing hERG; higher = less effect of the substance
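Also: peak tail current of the secondary pulse compared with the same well before compound.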

human ether-à-go-go-related gene (hERG) potassium channel, sequence (Q12809 whole entry, looked up): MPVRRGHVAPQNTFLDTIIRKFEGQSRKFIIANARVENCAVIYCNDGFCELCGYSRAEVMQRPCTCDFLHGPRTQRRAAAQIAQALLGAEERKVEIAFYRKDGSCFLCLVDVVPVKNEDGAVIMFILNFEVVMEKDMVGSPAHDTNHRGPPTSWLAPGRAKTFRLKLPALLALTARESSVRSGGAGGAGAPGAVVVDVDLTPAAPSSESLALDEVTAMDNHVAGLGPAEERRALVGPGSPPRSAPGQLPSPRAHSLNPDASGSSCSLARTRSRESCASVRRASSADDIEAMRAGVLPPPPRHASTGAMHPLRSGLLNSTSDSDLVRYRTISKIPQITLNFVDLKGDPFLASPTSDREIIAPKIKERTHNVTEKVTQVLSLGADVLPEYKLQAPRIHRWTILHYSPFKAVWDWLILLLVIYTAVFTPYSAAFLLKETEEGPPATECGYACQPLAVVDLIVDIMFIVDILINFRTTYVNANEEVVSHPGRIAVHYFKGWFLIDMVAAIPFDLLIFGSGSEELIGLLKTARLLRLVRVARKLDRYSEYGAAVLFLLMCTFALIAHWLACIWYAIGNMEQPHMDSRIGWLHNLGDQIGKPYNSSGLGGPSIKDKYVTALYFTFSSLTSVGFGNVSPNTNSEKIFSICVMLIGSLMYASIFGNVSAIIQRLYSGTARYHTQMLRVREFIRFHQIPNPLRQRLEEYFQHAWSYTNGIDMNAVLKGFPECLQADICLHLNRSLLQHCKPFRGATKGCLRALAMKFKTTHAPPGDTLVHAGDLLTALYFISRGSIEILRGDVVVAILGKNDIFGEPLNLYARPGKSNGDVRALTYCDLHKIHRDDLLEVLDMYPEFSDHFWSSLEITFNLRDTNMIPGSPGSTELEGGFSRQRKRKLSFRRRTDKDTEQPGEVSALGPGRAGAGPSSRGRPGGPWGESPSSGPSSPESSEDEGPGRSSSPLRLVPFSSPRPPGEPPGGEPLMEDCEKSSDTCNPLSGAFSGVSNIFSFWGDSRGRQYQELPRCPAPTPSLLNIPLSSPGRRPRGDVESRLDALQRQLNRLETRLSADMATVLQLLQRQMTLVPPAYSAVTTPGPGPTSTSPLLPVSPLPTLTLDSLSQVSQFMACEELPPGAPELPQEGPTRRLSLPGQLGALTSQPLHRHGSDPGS

Compound | hERG current change (%, negative = inhibition) at 10uM [%]
O=S(=O)(Nc1nc2cc3c(cc2nc1Cl)OCCO3)c1ccccc1 | -15.5
CCc1cc2c(CN3CCN(CC)CC3)cc(=O)oc2cc1O | -8.81
CC(=O)n1cc([C@@H]2C=C(C(=O)N3CCN(Cc4ccccc4)CC3)O[C@H](OCc3ccc(CO)cc3)C2)c2ccccc21 | -10.1
S=C(NCCN1CCOCC1)N1CCN(c2cccc(Cl)c2)CC1 | -16
C=CCn1c(SCC(=O)Nc2cccc(S(=O)(=O)N(C)c3ccccc3)c2)nnc1C1CC1 | -69.8
Cc1cc(NC(=O)CCC(=O)N(CC(=O)NC2CCCC2)c2cccc(F)c2)no1 | -3.17
CC(C)NC(=O)C(=O)NCCCN1CCOCC1 | 25.1
CC(=O)c1cccc(NC(=O)COc2ccc(S(=O)(=O)N3CCOCC3)cc2)c1 | -10.1
NNC(=O)c1sc2nc(N3CCOCC3)c3c(c2c1N)CCCC3 | 11
O=C(COC(=O)c1ccc(F)c(S(=O)(=O)N2CCOCC2)c1)NC1CC1 | -17.4
COc1cc(C)ccc1OCCCCOc1ccccc1C(C)=O | 3.3
CN1C2C=C(N(CCc3ccccc3)C(=O)c3ccc(Cl)cc3)CC1CC2.Cl (stereo not shown) | -74.8
Cc1ccc(O)c(CNCCNCc2cc(C)ccc2O)c1 | -11.9
CC1CC(C)CN(C(=O)c2ccc(Br)c(S(=O)(=O)N3CCOCC3)c2)C1 (stereo not shown) | -26.6
CCOc1ccc(C(=O)c2cccs2)cc1 | -6.82
O=C(NCc1ccco1)/C(=C\c1cccnc1)NC(=O)c1ccccc1F | -51.1
CCCOc1ccccc1N/C(=N/c1nc(C)cc(C)n1)NC(=O)Nc1ccc(Cl)cc1 | -1.32
COC(=O)c1ccccc1S(=O)(=O)N1CCC(C(=O)OC(C)C(=O)NC(N)=O)CC1 (stereo not shown) | 29.7
CC(C(=O)NC1CCCC1)N1CCN(S(=O)(=O)c2ccc(C(C)(C)C)cc2)CC1 (stereo not shown) | -19.8
CCN(Cc1ccccc1)Cc1c(C)[nH]c2c(C)c(C)ccc2c1=O | -40.6
CCN(CC)c1ccc(C(=O)OCC(=O)Nc2cccc(S(=O)(=O)NC3=NCCCCC3)c2)cc1 | 7.02
COC(=O)c1ccc(N2CCOCC2)c(NC(=O)c2ccco2)c1 | 1.95

Compound | hERG current change (%, negative = inhibition) at 10uM [%]
COc1cc(C=O)ccc1OCCCOc1ccc([N+](=O)[O-])cc1 | -10.8
CN(C)c1ccc(P(=O)(Nc2ccc([N+](=O)[O-])cc2)N2CCOCC2)c(NC(=O)c2cccs2)c1 (stereo not shown) | 16.9
Cc1ccc(-c2c(C(=O)N(C)Cc3ccccc3)oc(=O)c3ccccc23)cc1 | -52.5
Cc1c(CN2CCC(n3nccc3NC(=O)c3cccc(F)c3)CC2)cnn1C | 9
O=Cc1c(Sc2ccccc2)nc2ccccn2c1=O | -0.892
Cc1ccc(NC(=O)CCNS(=O)(=O)c2ccccc2)c(C(=O)c2ccccc2)c1 | -20.4
CC1CCN(C(=O)COC(=O)c2cc([N+](=O)[O-])ccc2N2CCOCC2)CC1 | -15
COc1cc(NC(=O)CN2C3CCC2CC(O)(c2cccnc2)C3)cc(OC)c1 (stereo not shown) | -60.9
CCC(CC)C(=O)c1c[nH]c(C(=O)N2CCN(c3ccccc3F)CC2)c1 | 25.2
CCC(C)(C)n1nnnc1C(c1cc(OC)ccc1OC)N1CCC(C(N)=O)CC1 (stereo not shown) | -1.9
O=C(c1ccco1)N1CCN(C2=NS(=O)(=O)c3ccccc32)CC1 | -3.13
O=C(NC(Cc1ccccc1)c1ccc2c(c1)OCCCO2)c1ccccc1 (stereo not shown) | 19.1
CCCCn1c(SC(C)C(N)=O)nc2cc(C(=O)OC)ccc2c1=O (stereo not shown) | -1.48
COc1ccc(OC)c(/C=N/NC(=O)c2ccc[n+](CC(=O)c3ccccc3)c2)c1 | 15.3
COc1ccc([N+](=O)[O-])cc1NC(=O)Nc1ccccc1 | 10.3
Cl.OCCNc1nc(-c2ccccc2)nc2ccccc12 | 2.57
COc1ccc(NC(=O)CSc2nnc(CNC(=O)c3ccco3)o2)cc1 | 11.8
O=C1c2cccc3cccc(c23)C(=O)N1CCN1CCN(CC(O)COc2ccc3ccccc3c2)CC1 (stereo not shown) | -11.7
CCOC(=O)C1=C(C)NC(=O)C(C(N)=O)C1c1ccccc1 (stereo not shown) | 5.2
Cn1c(SCc2nc(-c3ccc(Br)cc3)no2)nnc1-c1ccco1 | -49.6
Cc1ccc(C)c(Cn2c3ccccc3c3cnn(CC(=O)NCCCN4CCCCC4)c(=O)c32)c1 | -71.9
O=C(NCc1ccco1)c1ccc([N+](=O)[O-])cc1Cl | -3.96

Compound | hERG current change (%, negative = inhibition) at 10uM [%]
CC(=O)Nc1ccc(N/C=C/C(=O)c2ccco2)cc1 | 1.94
CCN1CCN(CCCNC(=O)c2ccc3c(c2)NC(=O)/C(=C\c2cccc(C)c2)S3)CC1 | -38.6
CCOc1ccc2nc(SCC(=O)NCc3ccc4c(c3)OCO4)[nH]c2c1 | -24.2
O=c1cc(CSc2nnc(C3CC3)n2Cc2ccccc2)nc2sccn12 | 11.7
Cc1n[nH]c(=O)n1-c1ccc(C(C)C)cc1 | 18.4
Cc1nc2nc(-c3ccc(F)cc3)cn2nc1C | 7.58
Cc1cc(NC(=O)CSc2ccccn2)no1 | 11.3
O=[N+]([O-])c1ccc(Oc2ccc(Oc3ccc(C(F)(F)F)cn3)cc2)nc1 | -1.44
Cc1ccc(NC(=O)CC2S/C(=N/N=C3/NC(=O)CS3)NC2=O)cc1 (stereo not shown) | 19.5
O=C(c1cc(C2CC2)nn1-c1ccccc1)N1CCN(Cc2c(F)cccc2Cl)CC1 | -36.6
Cc1noc(C)c1CSCC(=O)N1CCN(c2ccc([N+](=O)[O-])cc2)CC1 | -76.8
CCCCNC(=O)N1CCN(c2ncccn2)CC1 | 3.43
CCC(Oc1ccccc1)C(=O)Nc1ccccc1N1CCCCC1 (stereo not shown) | 5.6
Cc1ccc(C)c(NC(=O)c2nnn(Cc3ccccc3)c2N)c1 | -6.11
CC(=O)c1ccc(NC(=O)/C(=C\c2ccco2)NC(=O)c2ccco2)cc1 | -15.9
CCOc1ccccc1CN1CCC(CO)(CCOc2ccccc2)CC1 | -80.2
Cc1ccc(S(=O)(=O)N2CCC(C(=O)NCc3ccccc3CN3CCCC3)CC2)cc1C | -68.7
O=C(NCCCl)Nc1cccnc1Cl | 12.2
O=C(O)/C=C/C(=O)N1CCN(C(c2ccccc2)c2ccccc2)CC1 | 40.8
Cc1ccc(S(=O)(=O)N(CC(=O)NCc2ccncc2)Cc2ccc(F)cc2)cc1 | -79.2
COc1cc(C(=O)OCc2cc(=O)c(O)co2)ccc1OC(F)F | -12.9
O=C(Nc1ccccc1Cl)c1ccc(=O)[nH]n1 | 8.03

Compound | hERG current change (%, negative = inhibition) at 10uM [%]
CSc1ccc(CN(C)CC(=O)N(C)CC(=O)Nc2ccccc2Br)cc1 | -56.9
Cc1nc2n(c(=O)c1CCN1CCC(c3noc4cc(F)ccc34)CC1)CCCC2 | -68
O=C(c1ccco1)N1CCN(C(=O)c2ccc(-c3ccc(Cl)cc3)o2)CC1 | -78.8
Cc1ccccc1Nc1nc(-c2sc(NC(=O)c3ccco3)nc2C)cs1 | 23.6
COc1ccc(Br)cc1CN(C)C(=O)Cc1ccc(OC)c(S(=O)(=O)N2CCOCC2)c1 | -41
COc1cc(/C=C/c2[nH]c(=O)[nH]c(=O)c2[N+](=O)[O-])cc(OC)c1O | 7.26
CCOc1ccc2[nH]c(=O)c(CN(CC3CCCN3CC)C(=O)NCc3ccccc3)cc2c1 (stereo not shown) | -63.2
O=C(O)CNC(=O)c1nc(-c2ccccc2)n(-c2ccccc2)n1 | 22.9
O=C(NCCNC1CCN(Cc2ccccc2)CC1)c1cccs1 | -15.2
O=C(CCSc1ccccc1)N1CCCC1 | 10.9
COc1cc(/C=C/C(=O)OCC(=O)NCC(=O)Nc2cccc(C)c2C)ccc1OC(F)F | -25.7
Cn1c(SCCOc2ccccc2Cl)nnc1-c1cccs1 | -35
COCCn1c(SCC(=O)N2CCc3ccccc3C2)nc2ccccc2c1=O | -43.8
O=C(Nc1nc2ccccc2s1)c1cccc(S(=O)(=O)N2CCc3ccccc32)c1 | -7.03
Cc1ccc(Cn2c(SCC(=O)N/N=C/c3ccc(C)o3)nc3ccccc32)cc1 | -61.1
O=C1OC(c2ccc([N+](=O)[O-])cc2)=N/C1=C/N1CC2CC(C1)c1cccc(=O)n1C2 (stereo not shown) | -55.1
COc1ccc(C(CNC(=O)c2cccc(S(=O)(=O)NCc3ccccc3)c2)N2CCOCC2)cc1 (stereo not shown) | -40
COc1cc(OC)cc(C(=O)NCCSc2c[nH]c3ccccc23)c1 | -17.1
CN1CCN(C(=O)c2ccccc2NC(=O)CCN2C(=O)c3ccccc3C2=O)CC1 | -3.71
